Most compounds without a hit are left out; they make up all but 21% or so of the library.
HCV inhibitor: HCV inhibition; Potency, µM (doses to about 41.8 µM), inactives show at the highest dose activity change, negative = inhibition, actives largely listed as inhibitors; Huh7.5.1 HCVcc-Cre infection, luciferase reporter, 44 h; hit rate 3.4% among 340,000; further: potency means the concentration at half of the fitted maximal effect; on the % scale 0 is the no-effect control and ±100 the full control effect
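Whole-lifecycle infectious HCVcc-Cre system; cells 1,000/well, compound then virus (~0.5 moi) added 4 h after plating, 44 h culture. Luciferase read 15 sec following 15 min substrate incubation, room temp.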
Pf growth 96h: P. falciparum growth inhibition at 96 hour, primary screen for plastid delayed-death inhibitors; P. falciparum luciferase reporter growth, 96 h; Potency, µM (series often up to 28.7 µM), without a hit: top-dose activity change, negative = inhibition, actives largely listed as inhibitors; hit rate 6.9% among 320,000; AID 504834; further: potency means the concentration at half of the fitted maximal effect; on the % scale 0 is the no-effect control and ±100 the full control effect
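Two parasite generations (96 h, 37 C, 5% CO2) of compound exposure in infected erythrocytes (0.05% parasitemia, 2% hematocrit). Luciferase-reporter P. falciparum; decreased luminescence indicates inhibited growth, aimed at apicoplast-acting delayed death.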
Shiga toxin inh: inhibitors of Shiga toxin in Vero cells. Vero cells, Shiga toxin protein synthesis inhibition reporter. inhibition, % at 38.7 µM. hit rate 9.2% among 290,000. AID 2315; in the data active means inhibition mostly above about 28%, no sharp cut-off; inactive means mostly below about 43%; further: 0% is about no effect
Pf growth 48h: inhibits P. falciparum growth in the first generation, 48 h; AID 504832; hit rate 5.9% among 310,000; Potency, µM (top dose mostly 28.7 µM), inactives show top-dose activity change, negative = inhibition, actives largely listed as inhibitors; P. falciparum luciferase growth in erythrocytes, 48 h; further: potency means the concentration at half of the fitted maximal effect; on the % scale 0 is the no-effect control and ±100 the full control effect
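Cell-based growth assay: transgenic P. falciparum expressing firefly luciferase, cultured in red cells within RPMI 1640 containing 0.5% w/v Albumax, 24 mM bicarbonate and gentamycin. A drop in luciferase activity indicates inhibition.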
CHX counter: affects cycloheximide protein synthesis inhibition readout, counter-screen | cell reporter, cycloheximide protein synthesis inhibition counterscreen | hit rate 12% among 300,000 | max response, %; in the data active means max response mostly above about 13%, no sharp cut-off; inactive means mostly below about 14%; further: read at 38.3 µM for the half of the compounds with a filed dose; 0% is about no effect
AMA1 RON2 block: disrupts binding of P. falciparum AMA1 to RON2 | hit rate 0.2% among 360,000 | Potency, µM (highest dose often 58.2 µM), inactives show top-dose activity change, negative = inhibition, actives largely listed as inhibitors | AlphaScreen AMA1-biotinylated RON2 peptide binding;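 further: potency means the concentration at half of the fitted maximal effect; 0% = vehicle wells and -100% = peptide control; nearly all actives have a fitted effect of over 45% in size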
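AMA1 (3D7) with his tag at 25 nM final met compounds first, then biotinylated RON2 peptide at 25 nM; detection used donor plus acceptor beads, 10 µg/mL apiece, read by AlphaScreen after 30 min at room temperature.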
The depositor's hits bear a star; u = inconclusive; x = not tested or not shown; [ ] = dose if it differs, or a comment. Unless noted, the call rests on the fitted dose curve; in most records, active means well fitted curve in the direction sought with a large enough effect; inconclusive means small, poorly fitted or top-dose-only effect, or another doubt; inactive means no such curve, though single readings can be large; an effect the other way counts as inactive or inconclusive.

SMILES | HCV inhibitor | Pf growth 96h | Shiga toxin inh | Pf growth 48h | CHX counter | AMA1 RON2 block
Cc1cccc(C(=O)Nc2sc3c(c2C#N)CCCCC3)c1 | u | 13% | 85* | 459% | 44* | -14%
Nc1nc(Cl)nc2c1ncn2[C@@H]1O[C@H](CO)[C@H](O)C1F (some centres undefined) | x | -17% | x | -7% | x | x
O=C(O)C1OC2OC3(CCCCC3)OC2C2OC3(CCCCC3)OC12 (centres undefined) | 35% | 1.5µM* | -12 | 13% | -2 | -1%
CC1(C(=O)NS(=O)(=O)c2ccc(C#N)cc2)CCN1C(=O)C1(c2ccc(Cl)cc2)CC1 (centres undefined) | x | x | x | x | x | -2%
O=C(NCc1ccon1)C1CCC(=O)N(CCc2cccc(F)c2)C1 (centres undefined) | 26% | u | -9 | 1% | -1 | -22%
COc1ccc(CNS(=O)(=O)c2cc3c4c(c2)C(C)C(=O)N4CCC3)cc1 (centres undefined) | -21% | -2% | -12 | 9% | -3 | -5%
CC(OC(=O)/C=C/c1cccs1)C(=O)Nc1ccc(C(N)=O)cc1 (centres undefined) | 5% | -2% | x | -8% | x | u
CN(C(=O)c1ccc(Br)o1)C1CCCCC1 | 3% | u | 67* | 41% | 33* | -12%
CN(CC(=O)Nc1cccc(S(=O)(=O)NC2=NCCC2)c1)Cc1cccc(F)c1 | -11% | u | x | -29% | x | -6%
CS(=O)(=O)Nc1cccc(C2=NN(S(C)(=O)=O)C(c3ccccc3)C2)c1 (centres undefined) | 17% | 52% | 27 | 11% | 9 | 25%
COc1cc(Cl)cc(/C=C/c2ccc3ccccc3n2)c1OC(C)=O | u | u | 97* | 15% | 84* | 13%
Cc1cc(NC(=O)c2cc(-c3ccncc3)nc3c(C)cccc23)no1 | u | 37% | -4 | u | -3 | -9%
COc1cc(NC2CCCCC2O)c2nc(-c3ccc(Cl)cc3)ccc2c1 (centres undefined) | u | 1.9µM* | 134* | 1.9µM* | 85* | 60%
Cc1ccc2oc(-c3cccc(NC(=O)c4ccc(Br)o4)c3C)nc2c1 | -22% | 32% | 70* | x | 66* | -5%
COc1ccc(-c2coc3c(C(=O)Nc4cccc(C(C)=O)c4)cccc23)c(C)c1 | x | x | x | x | x | -8%
N/C(Cc1ccc(Cl)c(Cl)c1)=N\OC(=O)c1cccs1 | u | u | -5 | u | 2 | 15%
CC(=O)NCc1ccc2[nH]c(C)cc2c1 | 18% | 0% | 4 | 14% | -4 | 6%
N#Cc1ccccc1NC(=O)Nc1ccc(Cl)cc1 | -30% | 19% | 31 | 53% | 8 | -2%
CC(=O)N1CCC(C(=O)Nc2ccc(S(=O)(=O)N3CCCCC3)cc2)CC1 | -11% | -5% | -33 | -1% | -2 | 2%
COc1ccc([C@@H]2[C@@H]3C(=O)N(C(C)(C)C)C(=O)[C@@H]3[C@]3(Cc4ccccc4)C(=O)N(c4ccc(Br)cc4)C(=O)N23)cc1 | -4% | 5.2µM* | 9 | 4.1µM* | 12* | -11%
C/C(=N\NC(=O)c1nn(C)c(C)c1Br)c1ccc(NC(=O)c2ccc(C)s2)cc1 | u | 32% | 64* | 52% | 45* | -14%
Cc1nc2ccc(NC(=O)CCC3CCCC3)cc2s1 | -1% | 128% | 97* | 74% | 45* | 23%
FC(F)(F)c1ccc(C2[C@H]3CN(Cc4ccc(-c5ccccc5)cc4)[C@H](c4ccccc4)C34CC2(c2ccccc2)C4)cc1 (some centres undefined) | -2%[8.37 µM] | -99% | -3 | u | -1 | -5%
COc1ccc(-c2nc(-c3cccnc3)no2)cc1 | -10% | 258% | 59* | 140% | 45* | 2%
CC(C)COc1ccc(C(=O)OCCN2CCOCC2)cc1 | -3% | x | 36* | 22% | 25* | -24%
SMILES | HCV inhibitor | Pf growth 96h | Shiga toxin inh | Pf growth 48h | CHX counter | AMA1 RON2 block
COc1ccc(C2=NN(C(C)=O)C(c3cccs3)C2)cc1OC (centres undefined) | 14% | u | 35* | -6% | 22* | -2%
COc1ccccc1NC(=O)C(C)OC(=O)C1CCC(C(C)(C)C)CC1 (centres undefined) | -7%[8.37 µM] | 15µM* | x | 2.9µM* | x | 9%
COc1ccc(CCC(=O)Nc2cccc(S(=O)(=O)N3CCCC3)c2)cc1OC | u | u | x | u | x | -9%
Cc1cc(NC(=O)C2CCCN(S(=O)(=O)c3cccc4nonc34)C2)ccc1Br (centres undefined) | x | x | -11 | x | -10 | x
COc1ccc(-n2c(-c3ccc(Br)cc3)c[n+]3c2SC(C)C3)cc1 (centres undefined) | -3% | u | 19 | 0.33µM* | 2 | -2%
COc1cccc(NC(=O)CN2CCN(S(=O)(=O)c3ccc(C(C)C)cc3)CC2)c1 | -3% | 12µM* | -29 | u | -2 | -4%
COc1ccc(C(=O)CC(=O)c2ccccc2O)cc1 | u | u | x | u | 39* | 78%
Cc1nc(CSc2ccc(Cl)cc2)cc(N2CCOCC2)n1 | 2% | 7.4µM* | -2 | 4% | 10 | -2%
CC(C)CCNC(=O)CN(C(=O)CCC(=O)Nc1ccccn1)c1ccc2c(c1)OCCO2 | 1% | -7% | 56* | 75% | 22* | 12%
CN(/N=C/c1cc(Cl)cc(Cl)c1O)c1c(Cl)cccc1[N+](=O)[O-] | -28% | -32% | 2 | -37% | -1 | u
CCCC(=O)NC(c1ccccc1Cl)c1c(O)ccc2ccccc12 (centres undefined) | -22% | 22% | -6 | 10µM* | 1 | 7%
Clc1ccccc1N1CCN(Cc2c[nH]c3ccccc23)CC1 | -15% | x | x | x | x | -20%
C=CCNC(=S)Nc1ccc2cn[nH]c2c1 | 4% | 25% | -8 | 0% | 2 | 2%
Cc1ccc(CN2CCSc3ccc(C(=O)NC4CCCC4)cc32)cc1 | -12% | u | 18 | u | 1 | 18%
CN1CCN(S(=O)(=O)c2ccc(NC(=O)c3ccccc3Cl)cc2)CC1 | 13% | 0% | -4 | 4% | -2 | 23%
COc1ccccc1C1/C(=C(\O)c2ccc3c(c2)OCCO3)C(=O)C(=O)N1CCCn1ccnc1 (centres undefined) | 1% | 7% | 72* | 2% | 32* | 5%
C=CCOC(=O)C1=C[C@H](c2cn(C(C)=O)c3ccccc23)C[C@H](OCCCCO)O1 | -4% | 9% | -19 | u | -1 | -7%
COc1ccc(NC(=O)Nc2ccc3c(c2)OCO3)c(C)c1 | -24% | 15% | 82* | 54% | 66* | 1%
COc1cc(CCCN2C(N)=NC[C@@H]2c2ccccc2)cc(OC)c1OC | -11% | u | -5 | 12µM* | -3 | 5%
O=C(O)c1ccc2c(c1)C1C=CCC1C(c1cc3c(cc1Br)OCO3)N2 (centres undefined) | 0% | u | -28 | 1% | -2 | u
COc1ccc(C(=O)Nc2cccc(C(C)=O)c2)c(OC)c1OC | -1% | 29% | 69* | x | 22* | 4%

Assay outcomes (PubChem)
